In general, viability refers to the share of living cells, or the viability signal relative to a control.

Active and inactive are the calls of the source.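 Rule for the calls: active = viability loss from added drug above about 55%, and viability with drug at most 40%, in both replicates (limit read from the data, passing the limit was not always enough); inconclusive = both conditions met in only one replicate; inactive = neither replicate meets both conditions.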

A short description of one test: reversal of MRP1-mediated doxorubicin resistance, pilot screen, H69AR cells, doxorubicin co-treatment (AID 601). The conditions noted are these: H69AR cells + 2 uM doxorubicin, CellTiter-Glo, 72 h; at 10 µM; stronger effect = higher value. In general terms: Cellular ATP, detected with luciferase, serves as a proxy for viable cell number.
As for `CCOC(=O)C1CCCN(C(=O)CNS(=O)(=O)c2ccc(Br)s2)C1` (stereo not given), the differential viability (reversal) is 17.7% (inactive).
On the same count and under the same terms, with `COc1ccc(CN(C)CC(=O)c2c(N)n(Cc3ccccc3)c(=O)n(C)c2=O)c(OC)c1` the figure was 10.3% (inactive); with `CC(CN1CCOCC1)(NS(=O)(=O)c1ccccc1)c1ccccc1` (stereo not given), 9.75% (inactive).
Same read-out and setting: the figure for `CCOC(=O)CSC1=Nc2ccccc2C2=NC(CC(=O)NCc3cccs3)C(=O)N12` (stereo not given) is 5.7% (inactive); for `Cc1ccc(-c2nn3c(C)nnc3s2)cc1N` it is 16.5% (inactive); for `CC1(C)C2CCC1(CS(=O)(=O)NCc1ccc(C(=O)O)cc1)C(=O)C2` (stereo not given) it is 23.7% (inactive).
Turning to `O=c1c2ccccc2c(C=Nc2ccc(Cl)cn2)c(O)n1-c1cc(Cl)ccc1N1CCOCC1`, the differential viability (reversal) was 7.31% (inactive).
Take `O=C(Nc1ccc(S(=O)(=O)Nc2ccc(Cl)cc2)cc1)C1CCCO1` (stereo not given): the differential viability (reversal) was 0.92% (inactive).
Same read-out and setting: the figure for `CCOc1ccc(C(=O)Nc2cc(C)on2)cc1OCC` is 0.35% (inactive); for `O=C1CC(Cc2ccccc2)C(=O)N1CCc1ccc2c(c1)OCO2` (stereo not given) it is 4.62% (inactive); for `COc1ccccc1-c1nc(C(F)(F)F)c(OC)o1` it is 10.3% (inactive).
Same read-out and setting: with `OCCn1c(CSc2nnc(-c3ccco3)n2-c2ccccc2)nc2ccc(Cl)cc21` the figure was 3.29% (inactive); with `COc1cc2c(cc1OC)CN(C(=O)COc1ccc(C#N)cc1)CC2`, -12% (inactive); with `CCOC(=O)NC(=O)CSc1nnc(C)s1`, 8.07% (inactive).
The same measure, in the same setting: the figure for `CC1(C)CC(=O)C2=C(C1)Nc1nc(SCCN3CCOCC3)[nH]c(=O)c1C2c1cccs1` (stereo not given) is 2.1% (inactive).
For the compound `COc1ccc(C(=O)CSc2nnc(CNc3ccc(C)cc3C)o2)cc1`, the differential viability (reversal) is 0.595% (inactive).
For `CCCCc1cc(=O)oc2c(CN3CCCC3)c(O)c(Cl)cc12`, the differential viability (reversal) was 3.32% (inactive).
Same read-out and setting: the figure for `CCOc1ccccc1OCC(=O)NCc1ccco1` is 0.205% (inactive); for `COCCn1cc(C(=O)NCCCN2CCC(C)CC2)c2c3ccccc3n(C)c2c1=O` it is 2.62% (inactive); for `Cc1nc(C)c(C(=O)OCC(=O)N2CCN(c3ccccc3)CC2)s1` it is 7.64% (inactive).
The same measure, in the same setting: with `COC(=O)c1cc(Br)ccc1-c1ccc(/C=N/n2nnnc2N)o1` the figure was 14% (inactive).
The same measure, in the same setting: the figure for `O=C1c2ccccc2NC(c2ccco2)N1O` (stereo not given) is 9.15% (inactive); for `COc1cc(CN2CCC(C(=O)NC3CCCC3)CC2)ccc1O` it is 9.49% (inactive); for `Cn1c(=O)n(C)c2cc(NC(=O)C(F)(F)F)ccc21` it is 11.6% (inactive).
For `Cc1nc(SCC(=O)CC(=O)OC(C)C)c(C#N)c(C)c1C`, the differential viability (reversal) was 6.36% (inactive).
The same measure, in the same setting: the figure for `COc1ccc(Br)cc1S(=O)(=O)N1CCOCC1` is 3.77% (inactive); for `CC(=O)CC(=O)Nc1ccccc1NC(C)=O` it is 8.12% (inactive).
Turning to `Cn1c(=O)c2ccccc2n(Cc2ccccc2F)c1=O`, the differential viability (reversal) is -5.55% (inactive).
Regarding `Cc1ccc(NC(=O)c2ccco2)c(NC(=O)c2cccs2)c1`, the differential viability (reversal) was -1.08% (inactive).
As for `CC(=O)N1C(=O)c2cccc3cccc(c23)C(=O)N1C(C)=O`, the differential viability (reversal) is -1.27% (inactive).
Same read-out and setting: with `CCCC(C)C1C(C#N)=C(N)Oc2cc(C)oc(=O)c21` (stereo not given) the figure was -6.91% (inactive).
Still for that read-out and setting: the figure for `CC(C)OC(=O)CSc1nnc(-c2ccc(O)cc2)n1Cc1ccccc1` is -4.22% (inactive).
`Cn1c(=O)c(=O)n(C)c2cc(S(=O)(=O)N3CCCCC3)ccc21`: the differential viability (reversal) was 16.1% (inactive).
On to `Cc1nc2ccc(NC(=O)NCc3ccco3)cc2s1`, for which the differential viability (reversal) was 7.41% (inactive).
Still for that read-out and setting: with `Cc1cc(C)n(S(=O)(=O)c2cc(C(=O)O)c(Cl)cc2Cl)n1` the figure was -10.2% (inactive); with `COc1ccccc1CC(=O)NCc1ccc2c(c1)OCO2`, 9.18% (inactive); with `CCOC(=O)C1=C(C)N(C)C(C)=C(C(=O)OCC)C1c1cccnc1`, 0.9% (inactive).
As for `C#CCN1C(=O)C(O)(CC(=O)c2cc(OC)ccc2OC)c2ccccc21` (stereo not given), the differential viability (reversal) was -16.8% (inactive).
The same measure, in the same setting: the figure for `Cc1nc(SCC(=O)NCc2ccco2)c2c(C)c(C)sc2n1` is 15.1% (inactive); for `CCOc1ccc(N2CC(C(=O)Nc3ccc(F)cc3F)CC2=O)cc1` (stereo not given) it is 19.7% (inactive).

Still in this test, the particulars now being: H69AR cells + 2 uM doxorubicin, CellTiter-Glo, 72 h; measured here: viability with 2 uM doxorubicin; at 10 µM; stronger effect = lower value.
Regarding `CCOC(=O)C1CCCN(C(=O)CNS(=O)(=O)c2ccc(Br)s2)C1` (stereo not given), the viability turned out to be 78%.
In the case of `COc1ccc(CN(C)CC(=O)c2c(N)n(Cc3ccccc3)c(=O)n(C)c2=O)c(OC)c1`, the viability came out at 83.6%.
The same measure, in the same setting: with `CC(CN1CCOCC1)(NS(=O)(=O)c1ccccc1)c1ccccc1` (stereo not given) the figure was 86.2%; with `CCOC(=O)CSC1=Nc2ccccc2C2=NC(CC(=O)NCc3cccs3)C(=O)N12` (stereo not given), 86%.
Still for that read-out and setting: with `Cc1ccc(-c2nn3c(C)nnc3s2)cc1N` the figure was 78.2%.
As for `CC1(C)C2CCC1(CS(=O)(=O)NCc1ccc(C(=O)O)cc1)C(=O)C2` (stereo not given), the viability worked out at 84.2%.
Still for that read-out and setting: with `O=c1c2ccccc2c(C=Nc2ccc(Cl)cn2)c(O)n1-c1cc(Cl)ccc1N1CCOCC1` the figure was 81.8%.
On the same count and under the same terms, the figure for `O=C(Nc1ccc(S(=O)(=O)Nc2ccc(Cl)cc2)cc1)C1CCCO1` (stereo not given) is 89.3%; for `CCOc1ccc(C(=O)Nc2cc(C)on2)cc1OCC` it is 89.6%; for `O=C1CC(Cc2ccccc2)C(=O)N1CCc1ccc2c(c1)OCO2` (stereo not given) it is 97.7%.
`COc1ccccc1-c1nc(C(F)(F)F)c(OC)o1`: the viability came out at 81.6%.
For the compound `OCCn1c(CSc2nnc(-c3ccco3)n2-c2ccccc2)nc2ccc(Cl)cc21`, the viability was determined as 81.7%.
Still for that read-out and setting: the figure for `COc1cc2c(cc1OC)CN(C(=O)COc1ccc(C#N)cc1)CC2` is 96.8%; for `CCOC(=O)NC(=O)CSc1nnc(C)s1` it is 96.5%.
Still for that read-out and setting: the figure for `CC1(C)CC(=O)C2=C(C1)Nc1nc(SCCN3CCOCC3)[nH]c(=O)c1C2c1cccs1` (stereo not given) is 87.8%; for `COc1ccc(C(=O)CSc2nnc(CNc3ccc(C)cc3C)o2)cc1` it is 81.6%; for `CCCCc1cc(=O)oc2c(CN3CCCC3)c(O)c(Cl)cc12` it is 93.3%.
Still for that read-out and setting: with `CCOc1ccccc1OCC(=O)NCc1ccco1` the figure was 85.1%; with `COCCn1cc(C(=O)NCCCN2CCC(C)CC2)c2c3ccccc3n(C)c2c1=O`, 86.2%; with `Cc1nc(C)c(C(=O)OCC(=O)N2CCN(c3ccccc3)CC2)s1`, 88.1%.
Regarding `COC(=O)c1cc(Br)ccc1-c1ccc(/C=N/n2nnnc2N)o1`, the viability was found to be 66.7%.
For `O=C1c2ccccc2NC(c2ccco2)N1O` (stereo not given), the viability was determined as 87.3%.
On to `COc1cc(CN2CCC(C(=O)NC3CCCC3)CC2)ccc1O`, for which the viability was 85.2%.
For the compound `Cn1c(=O)n(C)c2cc(NC(=O)C(F)(F)F)ccc21`, the viability is 85.8%.
With `Cc1nc(SCC(=O)CC(=O)OC(C)C)c(C#N)c(C)c1C`, the viability turned out to be 88.7%.
Still for that read-out and setting: the figure for `COc1ccc(Br)cc1S(=O)(=O)N1CCOCC1` is 83.5%; for `CC(=O)CC(=O)Nc1ccccc1NC(C)=O` it is 93.2%.
Consider `Cn1c(=O)c2ccccc2n(Cc2ccccc2F)c1=O`, for which the viability is 90.8%.
For `Cc1ccc(NC(=O)c2ccco2)c(NC(=O)c2cccs2)c1`, the viability is 89.9%.
The same measure, in the same setting: with `CC(=O)N1C(=O)c2cccc3cccc(c23)C(=O)N1C(C)=O` the figure was 93%; with `CCCC(C)C1C(C#N)=C(N)Oc2cc(C)oc(=O)c21` (stereo not given), 92.6%.
Same read-out and setting: with `CC(C)OC(=O)CSc1nnc(-c2ccc(O)cc2)n1Cc1ccccc1` the figure was 85%; with `Cn1c(=O)c(=O)n(C)c2cc(S(=O)(=O)N3CCCCC3)ccc21`, 84.3%; with `Cc1nc2ccc(NC(=O)NCc3ccco3)cc2s1`, 83.2%.
Still for that read-out and setting: the figure for `Cc1cc(C)n(S(=O)(=O)c2cc(C(=O)O)c(Cl)cc2Cl)n1` is 92.8%; for `COc1ccccc1CC(=O)NCc1ccc2c(c1)OCO2` it is 84.3%; for `CCOC(=O)C1=C(C)N(C)C(C)=C(C(=O)OCC)C1c1cccnc1` it is 91.5%.
Take `C#CCN1C(=O)C(O)(CC(=O)c2cc(OC)ccc2OC)c2ccccc21` (stereo not given): the viability was 55.5%.
The same measure, in the same setting: with `Cc1nc(SCC(=O)NCc2ccco2)c2c(C)c(C)sc2n1` the figure was 71.4%.
Regarding `CCOc1ccc(N2CC(C(=O)Nc3ccc(F)cc3F)CC2=O)cc1` (stereo not given), the viability is 90.9%.
